Results on 106 compounds are retold here after ChEMBL document CHEMBL4513216, “Probing the Open Global Health Chemical Diversity Library for Multistage-Active Starting Points for Next-Generation Antimalarials” (ACS Infect Dis, 2020).

Screen size: about 69,000 compounds; about 8,600 (12%) showed an effect of 50% or more. What follows is part of a selection rich in strong results, with near analogues and random picks from the rest.

For the experiment, the system named is Plasmodium berghei. Put plainly: Screen against P. berghei liver stage (PbLuc), transformed with Luciferase, at 10uM. It counts as functional, HepG2. The conditions noted are these: tested at 10 uM.
For the compound `CCOC(=O)N1C[C@@H]2CC[C@H]1CN(Cc1ccccc1)C2`, the INHIBITION is reported as 12.8%. As for `CCc1nc(CN2CCCN(c3nccs3)CC2)no1`, the figure is 22.5%; as for `Cn1ccnc1SCCNC1CCN(c2nc3ccccc3s2)CC1`, 34.1%. Then `CO[C@H]1CN(S(=O)(=O)c2ccccc2F)C[C@@]12CCCO2`, with 3.48%. Then `CN1CCCC[C@@H]2[C@H]1[C@@H](c1ccccc1)CCN2C(=O)c1ccccn1`, with 20.8%; and `Cc1nnn2c1COC(CNCc1ccccn1)C2` (stereo unspecified), with 39.3%; and `CC(C)N1[C@H](CN2CCCC2)C[C@@H]2CN(C(=O)c3ccoc3)CC[C@@H]21`, with 15.9%. Take `COCCN1C[C@@H](C)[C@@]2(COCCN(C(=O)c3ccccn3)C2)C1`: the INHIBITION was 36.2%. As for `Cc1ccc(CN(C)C(=O)c2scnc2C)cc1`, the figure is -11.19%; as for `COCCCN(C)c1cc(C(F)(F)F)nc(-c2cccnc2)n1`, 59.4%. Then `Cc1nc[nH]c1CN1CCC2(CC1)CC(Nc1ncccn1)CO2` (stereo unspecified), with 27.6%. Consider `Cc1cnn(CC2CCCN2CCCS(C)(=O)=O)c1` (stereo unspecified), for which the INHIBITION stood at 13.3%. Then `CC(=O)N1CC[C@@]2(O)CCCC[C@H]2[C@@H]1c1ccccc1`, with 45%; and `Cc1[nH]ncc1CCCNC(=O)Nc1ccc(F)cc1`, with 78.2%; and `Cc1ccc(-c2ncc(C(=O)NCCS(N)(=O)=O)s2)c(C)c1`, with -37.3%. As for `O=C(c1cnccn1)N1CCCC2(CCN(Cc3ccsc3)CC2)C1`, the figure is -67.6%. As for `O=C(Cc1ccsc1)N1CCCC(c2cc(C(F)F)n3ncnc3n2)C1` (stereo unspecified), the INHIBITION is reported as 28%. As for `COCC(O)CN(C)C(=O)NCc1ccc(S(C)(=O)=O)cc1` (stereo unspecified), the figure is 29.4%; as for `CCCc1cc(CN(C)C2CCSCC2)n[nH]1`, 50.1%. As for `O=C(NCc1ccc2c(c1)OCO2)c1ccccc1C1CCNC1` (stereo unspecified), the figure is 31%; as for `O=C(NC1COC2(CCN(CC3CCC3)CC2)C1)c1ccccn1` (stereo unspecified), -7.59%. As for `NC(=O)N1CCCCCC1C1CCN(c2nccc(C(F)(F)F)n2)CC1` (stereo unspecified), the figure is 61.8%; as for `CCOCC1CN(Cc2cccnc2)Cc2nn(C)cc21` (stereo unspecified), -21.4%.

As for `CCC(CC)C(=O)N1CCCc2c(cnn2C)C1`, the INHIBITION turned out to be 31.9%. Regarding `CN(C)c1cc(CNCc2cccc3c2OCCO3)ccn1`, the INHIBITION is 52.1%. As for `COCC1CC2(CCN(c3cccc(C)n3)CC2)CN1C(C)C` (stereo unspecified), the figure is 29.4%; as for `COc1ccc2c(c1)OCC(CNC(=O)c1cnc(O)cn1)C2` (stereo unspecified), 12.9%; as for `CCc1cnccc1C(=O)Nc1ccc(C(N)=O)nc1`, 25.1%. As for `CCN(CC)C(=O)N1CCN(C(=O)C2CCCc3[nH]ncc32)CC1` (stereo unspecified), the figure is 67.5%; as for `Cn1cc(CN2CCS(=O)(=O)C(C)(C)C2)cn1`, 44.3%; as for `CC(C)c1ccc(-c2nonc2N)cc1`, -15.2%. Turning to `COCCCN1CCN(CC2CCCO2)CC1` (stereo unspecified), the INHIBITION worked out at 17.5%. Then `CSCC(=O)N[C@H]1CN(CC2CCOCC2)C[C@@H]1c1ccccc1`, with -69.6%; and `Cc1cnc(N2C[C@@H]3CCN(CC(=O)N(C)C)C(=O)[C@H]3C2)nc1`, with -61.9%. Then `COc1ccccc1CCNC(=O)CNCC1CN(C)CCO1` (stereo unspecified), with 11%; and `Cc1nc(CN2C(=O)C[C@@H]3[C@@H]2CCN3CC2CCOCC2)cs1`, with -5.08%.

As to `CN1CCCN(c2nccc(-c3c[nH]c4ccc(Br)cc34)n2)CC1`, the INHIBITION came to 41.2%.

Turning to `Cc1cc(C)nc(CN(C)c2nc(C3CCCC3)nc3c2cnn3C)c1`, the INHIBITION was 0.87%. As for `Cc1cc2nc(C(C)C)cc(N3CCC(N(C)C)C3)n2n1` (stereo unspecified), the figure is 17.7%; as for `Cc1ccc(C(=O)N2CCCN(Cc3cscn3)CC2)o1`, 7.67%; as for `O=C(O)[C@@H]1CN(C(=O)CSCCN2CCCC2)C[C@H]1c1ccccc1`, 39.3%.

On to `COC[C@H]1CN(CC2CC2)C(=O)[C@@H]2CCN(Cc3ccoc3)CC[C@H]12`, for which the INHIBITION is on record as 11.3%.

`CC(NC(=O)C1CC1)c1cc(O)nc(-c2cccnc2)n1` (stereo unspecified): the INHIBITION stood at 10.3035%. With `CC(NCC(F)(F)F)c1ccc(S(C)(=O)=O)c(F)c1` (stereo unspecified), the INHIBITION is given as -45.3%. As for `NC(=O)CN(Cc1ncc(-c2ccc(F)cc2)o1)C1CCCC1`, the figure is -13.6%. For the compound `Cc1noc(C)c1CN1C[C@@H]2COC[C@@H](C(=O)N3CCCCO3)[C@@H]2C1`, the INHIBITION is 39.2%. Then `CC(NCc1ccnc(OC2CCC2)c1)c1cnn(C)c1` (stereo unspecified), with -4.92%; and `CC(NCc1ccncc1)c1ccc(N2CCN(C)CC2)c(F)c1` (stereo unspecified), with 15.8%; and `Cc1noc([C@H]2C[C@@H]3CCN(CC4CCOCC4)C[C@H]3O2)n1`, with 27.7%. Then `O=C(c1ccco1)N1CC[C@H]2[C@H]1CCN2S(=O)(=O)C1CC1`, with 58.7%; and `COCC(=O)N1CCC2(CC1)CN(c1cncnc1)C(=O)CO2`, with 24.1%. In the case of `CCOCCN1CCN(Cc2cccc(C(=O)N(C)C)c2)CC1C` (stereo unspecified), the INHIBITION was -9.37%.

Consider `Cn1ncc2c1NC(=O)CC2c1ccc(F)cc1` (stereo unspecified), for which the INHIBITION was found to be 3.46%. Then `Cc1nc(CN2CCC23CCN(C(=O)c2ccco2)CC3)cs1`, with 60.2%; and `NC(=O)c1cccc(CNCC=Cc2ccccc2)c1`, with 17.1%.

Consider `CN(CC(=O)NC1(C)CCS(=O)(=O)C1)Cc1ccc(F)c(F)c1` (stereo unspecified), for which the INHIBITION worked out at 27.6%. Turning to `OCCNc1nccc(-c2cn3nccc3nc2C2CCCCC2)n1`, the INHIBITION is 39.7%.

As for `Cc1nccn1C1CCCN(C(=O)c2ccc(N(C)C)nn2)C1` (stereo unspecified), the INHIBITION came out at -22.9%. For the compound `O=C(Cc1ccc(F)cc1)N1CCCC(c2n[nH]c3nccnc23)C1` (stereo unspecified), the INHIBITION came to 23.2%. Then `Cc1n[nH]c(C(=O)NCc2ccnc(OCC(F)(F)F)c2)c1Br`, with 81.5%. As for `CC(C)CN1C(=O)c2ccc(C(=O)NCCc3c[nH]cn3)cc2C1=O`, the INHIBITION is 24.5%. As to `CC(c1ccon1)N(C)C(=O)C1CCN(C(=O)C2CCC2)CC1` (stereo unspecified), the INHIBITION turned out to be 57.5%. As for `Cc1cc(=O)[nH]c(-n2nc(C)c(CCC(=O)NCC(C)C)c2C)n1`, the figure is 11.3%. Regarding `CC(=O)N1CCOC(Cc2cccc(C(F)(F)F)c2)C1` (stereo unspecified), the INHIBITION is 7.1%. As for `CC(C)[C@H](NS(C)(=O)=O)C(=O)NCc1cc(-c2ccco2)n[nH]1`, the figure is 23.4%; as for `NC(=O)[C@H]1CCCN(c2nccc(-c3ccncc3)n2)C1`, 10%; as for `Cc1noc(C2CCCN(C(=O)c3cc(Cl)cn3C)C2)n1` (stereo unspecified), 46.4%. Then `COc1ccc(C)cc1CN1CCn2cccc2C1C` (stereo unspecified), with 84.2%.

Take `Cc1ccc(NC2CCN(C(=O)c3c(C)oc(C)c3C)CC2)nn1`: the INHIBITION is listed as 9.365%. Then `COc1ccc(-c2cnc(CN3CCCC3CO)o2)cc1` (stereo unspecified), with 15.1%. For `O=c1[nH]c(N2CCCCC2)nc2nccc(-c3ccc4c(c3)OCO4)c12`, the INHIBITION is -5.59%.

On to `Cc1nc(Nc2nccs2)cc(C2CCCN2)n1` (stereo unspecified), for which the INHIBITION worked out at 5.05%.

On to `CN1CCC(c2nnc(CN3CCOCC3)n2C)CC1`, for which the INHIBITION was determined as 27.7%.

Regarding `CC(=O)N1CCC(n2nccc2-c2cnc(N(C)CCO)nc2)CC1`, the INHIBITION is 11.5%.

`O=C(O)c1cc2c(nc1-c1ccoc1)CCN(Cc1ccco1)CC2`: the INHIBITION is reported as 34.6%. As for `Cn1c(CCNc2nccnc2C#N)nc2ccc(F)cc21`, the figure is 67.3%; as for `COc1ccc(N2CCN(C(=O)COc3c(C)occc3=O)CC2)cc1`, -1.99%. As to `CCc1ncc(C(=O)NCCN(C)S(C)(=O)=O)cn1`, the INHIBITION is recorded as 43.2%. As for `Cc1ccc(CN2CCCC3(CCCN3S(C)(=O)=O)C2)s1` (stereo unspecified), the figure is 63.8%; as for `CN(C)Cc1cnc2n1CCN(C(=O)Cc1cccc(F)c1)CC2`, 37.9%. Then `CC(C)(C)c1cn(C2CCN(C(=O)c3cnccn3)CC2)nn1`, with 61.1%. Take `CCNC(=O)[C@@H]1C[C@@H](N)CN1Cc1ccc(-c2ccccc2C#N)o1`: the INHIBITION is reported as 23.9%. As for `Cc1ccc2nc(C)cc(C(=O)N3C[C@H]4CCC[C@@]4(CO)C3)c2c1`, the figure is 75.7%; as for `O=C1CN(C(=O)C2CCC3(CC2)CNC(=O)c2ccccc2O3)CCN1` (stereo unspecified), 43.6%; as for `Cc1cc(C)nc(CN(C)C(=O)c2ccccc2C2CCNC2)c1` (stereo unspecified), 47.2%.

Regarding `Cc1cccc(C(=O)N2CCN(S(C)(=O)=O)[C@@H](C)C2)c1Cl`, the INHIBITION is listed as 22.6%.

On to `CO[C@@H]1CCN(c2nnc(C)s2)C[C@@H]1Cc1ccccc1`, for which the INHIBITION is reported as 37.8%. As for `CN(C)c1cnn(CC(=O)N2CCCCCC2)c(=O)c1`, the figure is 15.4%.

`COCC(=O)N1CCC2(CC(=O)N(c3cccc(F)c3)C2)C1` (stereo unspecified): the INHIBITION came to 63.1%.

On to `O=C(COC1CCCC1)NCc1ccc(O)c(F)c1`, for which the INHIBITION amounted to -16.4%. As for `Cn1cc(N2CC3(CCN(Cc4ccsc4)CC3)OCC2=O)cn1`, the figure is 54.4%. Then `O=C(c1ccnnc1)N1C[C@H](OCc2ccccn2)[C@H]2COC[C@H]21`, with 5.67%; and `CC(=O)NCC1CCN(c2cc(C(C)C)nc3ccnn23)CC1`, with 59.4%; and `CC(C)NC(=O)c1ccn(COc2c(Cl)cccc2Cl)n1`, with 35%. As for `COCCNc1nnc(-c2ccc(C)nc2)s1`, the figure is -74.5%; as for `Cc1ccc(CN2CCN(C3CSCCSC3)CC2CCO)o1` (stereo unspecified), 50.9%; as for `CCOc1ccc(-c2nc(C(=O)NCC3CCOC3)cs2)cc1` (stereo unspecified), -16%.

`CCc1ccc(CN(CCN(C)C)Cc2ccc(C)s2)nc1`: the INHIBITION was found to be 22%.

As to `CCn1nc(C)c2nc(C(C)C)nc(NCCCO)c21`, the INHIBITION is -9.48%. As for `CCc1[nH]c2c(CNc3cc(C)nc(NC)n3)cc(C)cc2c1C`, the figure is 87.9%; as for `Cc1csc(Nc2nccnc2C2CCCN2CC(N)=O)n1` (stereo unspecified), -13.7%; as for `COc1ccc2c(c1)OCC(Cc1cnc(N)c(C)c1)C2` (stereo unspecified), 55.9%. As for `CCOCC1CN(C(=O)c2cccn2C)Cc2cnn(CC3CC3)c21` (stereo unspecified), the figure is 19%; as for `Cc1cc(C(=O)NCc2ccco2)nn1C`, 10.075%. As for `CN(Cc1cccc(O)c1)Cc1cnn(C)c1`, the figure is 10%. In the case of `CCCN1CCN(c2nc(N)nc3c2nc(C)n3C)CC1`, the INHIBITION was 13.1%.
